# Source: ChEMBL document CHEMBL1201862, “PubChem BioAssay data set” (2004)
# In all, about 400,000 compounds went through this assay and about 2,100 (0.53%) were called active. About 14% were inconclusive and are not listed. How the calls were made is not given here. This excerpt belongs to a sample that is enriched for actives.
# Biological target: Ataxin-2 (Homo sapiens) (UniProt Q99700)
# Experiment: qHTS for Inhibitors of ATXN expression.
# Format: functional
# Ataxin-2 (Homo sapiens), sequence (Q99700 whole entry): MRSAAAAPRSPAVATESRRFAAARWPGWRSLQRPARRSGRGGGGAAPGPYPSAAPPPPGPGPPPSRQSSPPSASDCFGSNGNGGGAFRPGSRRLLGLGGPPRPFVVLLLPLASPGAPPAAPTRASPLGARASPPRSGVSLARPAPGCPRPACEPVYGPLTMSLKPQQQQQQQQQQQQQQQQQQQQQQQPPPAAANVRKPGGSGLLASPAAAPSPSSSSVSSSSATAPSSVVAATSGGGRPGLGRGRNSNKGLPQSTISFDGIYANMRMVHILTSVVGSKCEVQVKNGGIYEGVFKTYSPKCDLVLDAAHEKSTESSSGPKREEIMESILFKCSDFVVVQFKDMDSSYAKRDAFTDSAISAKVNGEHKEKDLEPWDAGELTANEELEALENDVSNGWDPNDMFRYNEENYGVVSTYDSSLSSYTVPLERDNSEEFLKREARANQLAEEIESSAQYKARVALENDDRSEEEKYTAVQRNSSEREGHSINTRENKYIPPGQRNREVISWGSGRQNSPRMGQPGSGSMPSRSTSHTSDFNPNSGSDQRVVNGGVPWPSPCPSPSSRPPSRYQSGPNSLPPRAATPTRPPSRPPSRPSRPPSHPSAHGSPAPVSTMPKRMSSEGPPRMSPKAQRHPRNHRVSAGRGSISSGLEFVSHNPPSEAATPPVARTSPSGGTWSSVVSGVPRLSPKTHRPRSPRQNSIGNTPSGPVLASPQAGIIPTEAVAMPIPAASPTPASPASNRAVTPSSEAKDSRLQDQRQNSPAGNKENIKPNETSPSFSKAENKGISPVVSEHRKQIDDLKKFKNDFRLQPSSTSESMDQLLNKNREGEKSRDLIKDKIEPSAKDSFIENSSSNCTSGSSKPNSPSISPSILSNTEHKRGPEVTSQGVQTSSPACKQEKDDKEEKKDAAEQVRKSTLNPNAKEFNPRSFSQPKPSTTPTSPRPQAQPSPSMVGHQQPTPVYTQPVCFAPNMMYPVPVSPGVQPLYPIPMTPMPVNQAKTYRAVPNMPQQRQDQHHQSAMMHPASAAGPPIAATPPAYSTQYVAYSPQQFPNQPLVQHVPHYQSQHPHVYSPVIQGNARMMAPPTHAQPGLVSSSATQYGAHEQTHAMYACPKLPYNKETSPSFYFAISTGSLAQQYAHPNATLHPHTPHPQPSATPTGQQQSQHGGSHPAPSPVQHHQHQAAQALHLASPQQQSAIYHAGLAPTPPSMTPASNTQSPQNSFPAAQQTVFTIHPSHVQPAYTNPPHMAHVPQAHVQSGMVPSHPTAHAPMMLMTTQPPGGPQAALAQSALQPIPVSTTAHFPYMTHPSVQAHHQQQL
row,SMILES,Potency
1,COc1ccc(Nc2nc3c(C)cccc3cc2C#N)cc1,inactive
2,CCN(CC(O)CON=C1c2ccccc2-c2ccccc21)S(=O)(=O)c1ccc(Cl)cc1 (centres undefined),17.8 µM (active)
3,CCOc1ccc(NC(=O)CC(NC(C)=O)c2ccccc2)cc1S(=O)(=O)N1CCCC1 (centres undefined),inactive
4,COc1ccc2c(c1)C(=NNc1ccc(C(=O)O)cc1)c1cc(OC)ccc1-2,22.4 µM (active)
5,O=C(OCc1cn([C@H]2CN(CC3CCCCC3)[C@@H](c3ccc(Cl)cc3)C[C@@H]2O)nn1)c1ccccc1,35.5 µM (active)
6,COc1cc(/C=C2\Oc3cc(O)ccc3C2=O)ccc1O,inactive
7,O=C(Cn1[nH]c(=O)c2ccccc2c1=O)OCC(=O)c1ccc(F)c(F)c1,inactive
8,CCOC(=O)C1=C(C#N)C(C(=O)OCC)c2ncccc21 (centres undefined),inactive
9,COc1cc(/C=C/C(=O)OCC(=O)Nc2ccc(Cl)cn2)ccc1O,inactive
10,O=C(Cn1nnc2ccccc2c1=O)Nc1ccc(S(=O)(=O)N2CCOCC2)cc1,inactive
11,CCOCCCn1c(=N)c(C(=O)NC(C)c2ccccc2)cc2c(=O)n3cccc(C)c3nc21 (centres undefined),inactive
12,O=C(Nc1cccc(Br)c1)C1CCCC1,inactive
13,CC(=O)N1CCc2ccc(S(=O)(=O)N3CCc4ccccc43)cc21,inactive
14,COc1ccc([N+](=O)[O-])c(S(=O)(=O)c2ccc(Cl)cc2)n1,14.1 µM (active)
15,O=C(O)c1cc2cc(Cl)cc(Cl)c2oc1=O,inactive
16,CC1(C)C2CC=C(/C=N/NC(=S)NCCc3ccccc3)C1C2 (centres undefined),inactive
17,COC(=O)c1cnc(SCc2ccc(Cl)cc2)n1C,inactive
18,NS(=O)(=O)c1ccc(CCN2C(=O)/C(=C\c3ccc(Cl)cc3)SC2=S)cc1,17.8 µM (active)
19,C#CCOc1ccc(C2C3=C(CCCC3=O)N(CC(=O)O)C3=C2C(=O)CCC3)cc1Br,inactive
20,CC(C)(C)c1cc(C(=O)NN)n(Cc2ccc(F)cc2)n1,inactive
21,COc1ccc(-n2nc3c(N4CCCC(C(=O)NCc5cccc(F)c5)C4)nnc(C)c3c2C)cc1 (centres undefined),20 µM (active)
22,CCCCNC(=O)COC(=O)c1c2c(nc3ccccc13)/C(=C\c1cccs1)CC2,inactive
23,Cc1nnc(N/N=C/c2ccc(-c3ccc(Br)cc3)o2)n1N,inactive
24,CCCO/C(O)=C1\C(C)=NC2=C(C(=O)CC(C)(C)C2)C1c1cccnc1 (centres undefined),inactive
25,O=C(NCC1CCCCC1)C1(CC2CC(c3ccc(Cl)cc3)=NO2)CCNCC1 (centres undefined),39.8 µM (active)

row,SMILES,Potency
1,COC(=O)c1ccc(C(=O)OC)c(NC(=S)N2CCN(c3ccccc3F)CC2)c1,inactive
2,CCSc1nnc(NC(=O)CSc2nc3c(cc2C#N)CCCC3)s1,inactive
3,CCOC(=O)Cn1cc(/C=C/[N+](=O)[O-])c2ccccc21,39.8 µM (active)
4,CCn1c(=O)cc(OCC(=O)N2CCN(c3ccc(C)cc3)C(C)C2)c2ccccc21 (centres undefined),28.2 µM (active)
5,O=C1C(=C(I)I)c2ccccc2-c2ccccc21,26.7 µM (active)
6,COc1ccc(O)c(C(=O)c2coc(=N)c(C(=O)Nc3ccc(SC(F)F)cc3)c2)c1,inactive
7,CCC(CC)C(=O)N(C)c1c(C)nc2c(OCCC3CCCCC3)cccn12,31.6 µM (active)
8,O=C1[C@H]2C(c3ccccc3)=NN(c3ccccc3)[C@H]2C(=O)N1c1ccccc1,inactive
9,Cc1ccc(NC(=O)Cc2ccc(Cl)cc2)nc1,inactive
10,O=C(CSc1ccc2ccccc2c1)NCCc1ccc(O)c(O)c1,inactive
11,COc1ccccc1[C@H]1C(c2cccc(C)c2)=NN(c2ccccc2)[C@@H]1CO,inactive
12,CCN1CCN(c2cc(C)c3cc(NC(S)=NCCCN4CCc5ccccc5C4)ccc3n2)CC1,25.1 µM (active)
13,Cc1nnc(NC(=O)CSc2nnc(-c3ccco3)n2C(C)C)s1,inactive
14,C[C@H](CO)N1C[C@H](C)[C@H](CN(C)C(=O)c2ccccc2)OCc2ccccc2-c2c(n(C)c3ccccc23)C1=O,22.4 µM (active)
15,O=C(C1=NN(c2ccccc2)C2C(=O)N(c3cccc(Cl)c3)C(=O)C12)c1ccccc1 (centres undefined),inactive
16,CCCNC(=O)c1ccc2c(O)c(O)c(-c3ccc(C)cc3)nc2c1,inactive
17,O=C(/C=C/c1ccc([N+](=O)[O-])o1)NNC(=O)c1ccc(F)cc1,7.08 µM (active)
18,Cn1cc(C(=O)N2CCN(c3cccc(C(F)(F)F)c3)CC2)c2c3ccccc3n(C)c2c1=O,31.6 µM (active)
19,COc1cccc(/C=C/c2nc(C#N)c(N3CCC(C(N)=O)CC3)o2)c1,inactive
20,C=CC[C@H](CC(=O)N[C@H](CO)Cc1ccccc1)C(=O)N[C@@H](COC(=O)[C@@H](CC=C)CC(=O)OC(C)(C)C)Cc1c[nH]c2ccccc12,25.1 µM (active)
21,Cc1cccn2c(=O)c3cc(C(=O)O)n(C)c3nc12,inactive
22,COCCCNc1nc2ccccc2nc1NS(=O)(=O)c1cc(Cl)ccc1Cl,inactive
23,CCOC(=O)COc1cccc2c(=O)n(CC(=O)N3CCC(C)CC3)ccc12,inactive
24,COc1ccc(-c2cc3nc(C)c(CCC(=O)NCc4ccc(F)cc4)c(C)n3n2)c(OC)c1,inactive
25,[O-][n+]1c(-c2ccccc2)c(O)nc2ccccc21,inactive

row,SMILES,Potency
1,COC(=O)C1=C(C)N(Cc2ccccc2)C(NCc2cccc(C(F)(F)F)c2)=N[C@H]1c1cccc(F)c1,17.8 µM (active)
2,CCCn1c(=O)c(C(=O)Nc2ncccc2O)c(O)c2ccccc21,inactive
3,O=C(N/N=C1/C(=O)c2cccc3cccc1c23)c1ccc(Cl)cc1,35.5 µM (active)
4,NS(=O)(=O)c1ccc2nc(NC(=O)c3ccc(Br)o3)sc2c1,inactive
5,Cc1ccc(C2(c3ccc(C)cc3)CC2C(=O)Nc2ccc([N+](=O)[O-])cc2O)cc1 (centres undefined),20 µM (active)
6,CC(C)c1ccc(S(=O)(=O)N2CCN(C(=O)C3CCCC3)CC2)cc1,inactive
7,Brc1cc(Br)c2nc(-c3ccc(N4CCOCC4)cc3)ccc2c1,inactive
8,COc1cccc(S(=O)(=O)N(C)C[C@@H]2OCc3cnnn3CCCC(=O)N([C@@H](C)CO)C[C@H]2C)c1,inactive
9,CCOc1ccccc1NC(=O)c1ccc2c(O)c(S(=O)(=O)c3ccccc3)c(O)nc2c1,inactive
10,COc1ccccc1N1C(=O)C2C(C(=O)c3ccccc3)=NN(c3ccc(Br)cc3)C2C1=O (centres undefined),inactive
11,COc1ccc(/C=c2\s/c(=C(/C#N)C(=O)NCc3ccco3)n(-c3ccccc3)c2=O)cc1,inactive
12,COc1ccc(C2CC(c3cccs3)=NN2c2ccc(F)cc2)cc1OC (centres undefined),inactive
13,C/C(=N\Nc1cccc(C(F)(F)F)c1)c1ccc(O)cc1,inactive
14,CN(Cc1ccccc1)c1ccc(C(CC(N)=O)NC(=O)Cc2ccc(Br)cc2)cc1[N+](=O)[O-] (centres undefined),35.5 µM (active)
15,COc1c2ccccc2nc2ccccc12,inactive
16,COc1ccc(NC(=O)CC2Sc3ncnn3C2=O)cc1 (centres undefined),39.8 µM (active)
17,CCn1c(NCc2ccc(OC)cc2)nc2ccccc21,inactive
18,COc1ccc(S(=O)(=O)N2CCCC(C(=O)NCCCn3ccnc3)C2)cc1OC (centres undefined),inactive
19,COC(=O)c1ccc(COc2ccc(C(C)(C)C)cc2)o1,inactive
20,CCOC(=O)c1cc2ccc(OC(=O)c3ccco3)cc2oc1=O,inactive
21,CC(=O)Oc1c(-c2ccc(Br)o2)oc2ccccc2c1=O,inactive
22,CCc1ccc(N(C(=O)c2snc(C(N)=O)c2N)C(C(=O)NC2CCCC2)c2ccncc2)cc1 (centres undefined),inactive
23,O=C(CN1C(=O)NC2(CCCCC2)C1=O)Nc1ccc2c(c1)CCC2,28.2 µM (active)
24,COc1ccc2nc(C)cc(N/N=C/c3ccccc3)c2c1,31.6 µM (active)
25,NC(=S)N/N=C/c1c[nH]c2ccc(OCc3ccccc3)cc12,12.6 µM (active)

row,SMILES,Potency
1,COc1ccc(CN(C)C(C)C(=O)N(C)CC(=O)Nc2ccc(C)cc2)cc1F (centres undefined),inactive
2,COCCNc1nnc(SCC(=O)Nc2cc(C)on2)s1,inactive
3,C/C(=N\Nc1nc2ccccc2s1)c1ccc(Br)s1,inactive
4,NN=C(S)NCCc1ccccc1,inactive
5,Cc1ccc(N(CCC#N)C(=O)CCl)cc1C,35.5 µM (active)
6,CC(=O)Nc1ccc(S(=O)(=O)N2CCN(c3nc(NC4CCCC4)c4ccccc4n3)CC2)cc1,31.6 µM (active)
7,O=C(O)c1ccc(CN2C(=O)c3cccc4c([N+](=O)[O-])ccc(c34)C2=O)cc1,inactive
8,CC(C)NS(=O)(=O)c1ccc(NC(=O)C(C)OC(=O)C2CCC2)cc1 (centres undefined),inactive
9,COc1cc(OC)cc(C(=O)NC(C(=O)NCCc2ccccn2)C(C)C)c1 (centres undefined),inactive
10,COc1cccc(/C=N/NC(=S)Nc2cccc(C(=O)O)c2)c1O,inactive
11,COc1cc2nc(N(CCCN(C)C)C(=O)c3ccc(C(=O)c4ccccc4)cc3)sc2cc1OC,44.7 µM (active)
12,CO/C(O)=C1\C(C)=NC2=C(C(=O)CC(C)(C)C2)C1c1cnn(C)c1C (centres undefined),inactive
13,Cc1ccc(Nc2nc(N)nc(CCl)n2)c(C)c1,14.1 µM (active)
14,Cc1ccsc1/C=N/N=C/c1sccc1C,inactive
15,OCCNc1c2ccccc2nc2ccccc12,inactive
16,CC(=O)NNC(=O)c1sc(=S)n2c1[nH]c(=O)c1sccc12,inactive
17,COc1ccc(-c2cc3ccc(O)cc3oc2=O)cc1,inactive
18,CCC(C)n1c(=N)c(C(=O)NCc2ccco2)cc2c(=O)n3cc(C)ccc3nc21 (centres undefined),inactive
19,C=CCN=C(S)Nc1ccc(C(N)=O)cc1,inactive
20,CN1CCCC1CCNc1ccc2c(=O)c3ccccc3oc2c1 (centres undefined),inactive
21,CN(CC(=O)Nc1c(Cl)cccc1Cl)C(=O)C1CC(=O)N(Cc2ccccc2)C1 (centres undefined),inactive
22,COc1cccc(-c2cnc3c(NC=O)cc(-c4ccc(N(C)C)cc4)cn23)c1,inactive
23,Cc1cc(OCCn2c(C3CC(=O)N(Cc4ccc(F)cc4)C3)nc3ccccc32)ccc1Cl (centres undefined),39.8 µM (active)
24,COc1ccccc1-n1c(N)c(C(=O)NCC2CCCO2)c2nc3ccccc3nc21 (centres undefined),inactive
